Most compounds without a hit are left out; they make up all but 11% or so of the library.
G9a block: G9a (human) methyltransferase inhibition | 350,000 tested, 8.8% active | G9a H3K9 monomethylation, AlphaScreen, 2 h | Potency, µM (titrated, usually from 102 µM), for the others: top-dose activity, negative = inhibition, usual class: inhibitors; further: potency means the concentration at half of the fitted maximal effect; nearly all actives have a fitted effect of over 75% in size
Target sequence (Q96KQ7 913-1193 limits assumed): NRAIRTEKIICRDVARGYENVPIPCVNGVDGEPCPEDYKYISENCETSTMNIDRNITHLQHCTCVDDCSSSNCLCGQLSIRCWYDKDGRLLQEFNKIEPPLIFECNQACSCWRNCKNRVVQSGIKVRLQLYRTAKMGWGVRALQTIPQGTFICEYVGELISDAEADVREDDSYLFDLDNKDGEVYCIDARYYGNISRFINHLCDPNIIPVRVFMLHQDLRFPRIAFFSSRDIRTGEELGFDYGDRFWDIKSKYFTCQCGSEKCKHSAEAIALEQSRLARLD
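AlphaScreen detection with an anti-monomethyl H3K9 antibody quantified product after a 2 h room-temperature reaction containing 500 nM biotinylated H3K9 peptide, 20 µM SAM and 20 nM enzyme, which had been preincubated 15 min with compound.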
Sfp PPTase inh: Sfp phosphopantetheinyl transferase inhibition. 310,000 tested, 3.5% active. Biochemical Sfp PPTase activity, qHTS. Q9F4F7. Potency, µM, for inactives: largest response in the series, negative = inhibition, usual class: inhibitors;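 further: the enzyme is Sfp with the accession as filed and its product quenches rhodamine fluorescence; potency means the concentration at half of the fitted maximal effect; 0% = enzyme reaction without inhibitor and -100% = no enzyme wells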
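Sfp 15 nM + cpd, 15 min RT; start w/ rhodamine-CoA 5 uM, BHQ-2-YbbR 12.5 uM (final); 50 mM Hepes pH 7.6, 10 mM MgCl2, 0.01% NP-40, 0.01% BSA; read 525/598 nm at 0 and 30 min.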
Tau FP inhib: inhibitors of human tau fibril formation; P10636; K18 P301L tau heparin fibrillization, Alexa594 FP, 6 h; Potency, µM (titrated, usually from 57.7 µM), for the others: top-dose activity, negative = inhibition, hits mostly inhibitors; 280,000 tested, 0.39% active; AID 1468; further: potency means the concentration at half of the fitted maximal effect; nearly all actives have a fitted effect of over 55% in size
Target sequence (P10636 561-689 P618L limits assumed): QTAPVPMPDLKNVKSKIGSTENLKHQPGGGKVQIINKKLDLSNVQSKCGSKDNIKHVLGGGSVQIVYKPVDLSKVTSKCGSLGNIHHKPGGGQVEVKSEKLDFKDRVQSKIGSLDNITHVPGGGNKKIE
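Steps: dispense K18 P301L tau (15 uM plus 0.24 uM Alexa 594 tracer, final) in pH 7 sodium acetate; add compound; add heparin (20 uM final); incubate 6 hr, 37 C; add ThT (30 uM final); after 1 hr ambient, read FP.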
Coupling enz: inhibits coupling enzyme system, counter-screen for aldolase hits | coupling enzyme system counterscreen, AmpLite Red fluorescence | activity change, negative = inhibition, % at 58.2 µM, hits read low | 290,000 tested, 0.67% active; in the data active means activity change below about -30%
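Counterscreen of the coupled detection system alone, without aldolase: glyceraldehyde-3-phosphate coupling enzymes plus AmpLite Red readout. Compounds at 57.5 uM final, 10 min RT preincubation, 20 min RT reaction, fluorescence 525/598 nm.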
Tau fluor counter: counter-screen for tau fibril formation inhibitors | tau K18 P301L Alexa594 fluorescence, heparin fibrillization | Potency, µM (doses to about 57.7 µM), for inactives: at the highest dose activity change, negative = decrease | 280,000 tested, 0.93% active | AID 1463; further: potency means the concentration at half of the fitted maximal effect; nearly all actives have a fitted effect of over 55% in size
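Human K18 P301L tau (15 uM unlabeled plus 0.24 uM Alexa 594-labeled, final) in 100 mM sodium acetate pH 7 was mixed with compound and 20 uM heparin and incubated 6 hr at 37 C.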
Tau fibril ThT: tau fibrillization inhibition (ThT binding). P10636. recombinant tau K18 P301L, heparin-induced fibrillization, ThT fluorescence. 270,000 tested, 2.1% active. Potency, µM (series often up to 57.4 µM), for the others: at the top dose activity, negative = inhibition, hits mostly inhibitors; further: potency means the concentration at half of the fitted maximal effect; nearly all actives have a fitted effect of over 55% in size
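Fibril formation assay: tau K18 P301L at 15 uM with trace Alexa 594 label, heparin inducer 20 uM, pH 7 sodium acetate buffer, 37 C for 6 hr; endpoint ThT signal.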
Active calls of the source: *; u = inconclusive; x = not tested or not shown; ! = not confirmed by another sample; [ ] = remark or other dose. Unless noted, the call rests on the fitted dose curve; in most records, active means well fitted curve in the direction sought with a large enough effect; inconclusive means small, poorly fitted or top-dose-only effect, or another doubt; inactive means no such curve, though single readings can be large; an effect the other way counts as inactive or inconclusive. Unless noted, on the % scale 0 is the no-effect control and ±100 the full control effect.

SMILES	G9a block	Sfp PPTase inh	Tau FP inhib	Coupling enz	Tau fluor counter	Tau fibril ThT
Cn1c(Cc2ccccc2)nnc1SCCC(=O)Nc1ccccc1	7.9µM*	-9%	-1%	6	3%	-5%
Cc1ccc(-c2nn(C)c(=O)c3ccccc23)cc1CNC(=O)NC1CCCCC1	-49%	u	8%	-6	-2%	u
COc1ccccc1NS(=O)(=O)c1cc(NC(=O)c2cnccn2)ccc1N1CCOCC1	x	-7%	4%	3	-29%	-13%
Cc1ccc(C2(C)NC(=O)N(CC(=O)NNC(=O)c3ccccc3)C2=O)cc1 (centres undefined)	11%[12.7 µM]	x	x	x	x	x
COc1cccc2cc(C(C)=O)oc12	2%	8%	-15%	0	-2%	-1%
CCC12CN3CC(C)(CN(C1)C3c1c[nH]c3ccccc13)C2=O (centres undefined)	2%[59 µM]	x	3%	x	-4%	7%
Cc1cc2c(ncn2C)c(NS(=O)(=O)c2cc(Cl)ccc2Cl)c1C	8.9µM*	7%	4%	2	-14%	-17%
Cc1nc(NC(=O)C2CCCCC2C(=O)O)sc1C (centres undefined)	51%	23%	x	4	x	x
O=C(O)c1cc2ncc(CCO)cn2n1	u	u	9%	3	5%	2%
Cc1nc(-c2coc3cc(C)c(N=O)c(O)c3/c2=N\N)cs1	50µM*	u	0%	3	-13%	u
COc1cc(C(=O)NCCC2=CCCCC2)ccc1OCc1c(C)noc1C	16%[2.33 µM]	x	x	x	x	x
C=CCc1c(C)nc2c(C)cccc2c1SC(=N)N	x	56µM*	2%	-1	-12%	u
CCc1c(C(=O)NCCc2ccc(N3CCCCC3)cc2)[nH]c2ccc(Cl)cc12	28µM*	x	x	x	x	x
Cc1ccccc1Nc1c(-c2cccc(O)c2)nc2ccc(Br)cn12	-12%[59 µM]	x	-4%	x	u	-4%
NC(Cc1ccc(Cl)cc1)C(=O)O (centres undefined)	9.5µM*!	2%	4%	0	0%	-4%
CC1(C)Oc2ccc(/C=C/C(=O)N3CCOCC3)c(O)c2C(N2CCOCC2)C1O (centres undefined)	39%[59 µM]	11%	-1%	-1	-6%	-4%
CC(=O)N1CCN(c2nnnn2-c2ccccc2)CC1	4%[59 µM]	15%	-9%	0	-5%	-1%
Cc1cccc(/C=N\NC(=O)c2csnn2)c1	9%[0.501 µM]	40µM*	-1%	-6	2%	1%
Nc1ccnc(=O)[nH]1	16%[59 µM]	x	x	x	x	x
CC1(C)c2ccccc2N2CC(=O)NC21/C=C/c1ccco1 (centres undefined)	32µM*	3.2µM*	u	3	u	u
CC1C=CCC2C(=O)N(c3cccc(C(=O)NCc4ccccc4)c3)C(=O)C12 (centres undefined)	28µM*	-27%	x	3	x	x
O=C(N/N=C/c1ccc(N2CCOCC2)o1)c1ccccc1[N+](=O)[O-]	u	16µM*	-4%	-6	-28%	u
O=C(CSc1n[nH]c(-c2cccnc2)n1)Nc1ccc(Br)cc1	8.9µM*	-8%	x	-1	x	x
COc1ccc(Br)cc1CN1CCCCCC1	32µM*	13%	x	-1	x	x
CCOc1cc(N2CCOCC2)c(OCC)cc1NC(=O)CN1CCSC1=O	-18%[2.33 µM]	x	x	x	x	x
SMILES	G9a block	Sfp PPTase inh	Tau FP inhib	Coupling enz	Tau fluor counter	Tau fibril ThT
O=C1/C(=C\c2c(NCCOCCO)nc3ccccn3c2=O)SC(=S)N1Cc1ccco1	40µM*	40µM*	x	-2	x	x
CC(=O)c1sc(-c2ccc(F)cc2)cc1NS(=O)(=O)c1ccccc1	-4%[59 µM]	10%	-13%	1	-10%	6%
CCc1c(C)c2cc3c(c(C)c2oc1=O)OCN(CCc1ccccc1F)C3	8%[59 µM]	x	7%	x	u	u
Cc1ccc(S(=O)(=O)C(C#N)c2nc3ccccc3nc2N2CC(C)OC(C)C2)cc1C (centres undefined)	40µM*	13%	5%	6	-21%	u
O=C(CCS(=O)(=O)c1ccccc1)Nc1ccc(N2CCOCC2)cc1	56µM*	8%	9%	-1	1%	-16%
CCOC(=O)CSc1nnc(CSc2nc3ccccc3s2)n1C	-4%	10%	7%	1	-1%	-2%
Oc1ccccc1-c1nc(-c2cccs2)c(-c2cccs2)[nH]1	-2%[59 µM]	x	u	x	4.5µM*[quencher]	14µM*
Cc1ccc(C)c(NC(=O)CSc2nccn2-c2cccc(C)c2C)c1	18µM*	x	6%	x	-5%	-12%
O=C(Nc1cc(S(=O)(=O)N2CCOCC2)ccc1O)c1ccco1	42%[0.501 µM]	56µM*	5%	5	3%	-6%
O=C(/C=C/c1ccc(O)c(O)c1)O[C@@H]1C[C@@](O)(C(=O)O)C[C@H](O)[C@@H]1O	x	50µM*	-5%	1	-3%	-5%
CCc1nnc(NS(=O)(=O)c2ccc(Nc3ccc([N+](=O)[O-])c4nonc34)cc2)s1	25µM*	11%	4%	0	-14%	14µM*
Cc1ccc(/C=N/n2c(-c3ccccn3)n[nH]c2=S)o1	3.2µM*	28µM*	-10%	0	9%	-4%
O=C(NC1CCCC1)C(=O)N(c1ccccc1F)C(C(=O)NCC1CCCO1)c1cccs1 (centres undefined)	x	-2%	12%	-1	-4%	-12%
C=CCNC(=S)N/N=C/c1ccc(C)c([N+](=O)[O-])c1	16%	0%	-3%	0	-16%	u
Cc1noc(NS(=O)(=O)c2ccc(N/C=C\C(=O)c3ccc4c(c3)OCO4)cc2)c1C	-20%[12.7 µM]	-24%	4%	18	-14%	u
CC(=O)Nc1cc(Br)ccc1O	33%[0.501 µM]	-20%	-5%	-3	7%	10%
C=CCn1c(SCC(=O)NCC2CCCO2)nc2scc(-c3ccccc3)c2c1=O (centres undefined)	13%	11%	x	1	x	x
Cc1csc(NC(=O)Cn2nc(C)c([N+](=O)[O-])c2C)n1	-3%	14%	3%	1	0%	-1%
CC1CCN(C(=O)Cn2c(=O)n(CCCCCC(=O)NCc3ccccc3Cl)c(=O)c3sccc32)CC1	20%[59 µM]	x	1%	x	-18%	-16%
